# What was measured:
# [1] = test system: Human papillomavirus type 1a protein E7 (residues 44-93); test: HPV1a E7 fragment binders on microarrays, primary screen, biochemical, small-molecule microarray, residues 44-93, 635 nm fluorescence (AID 1108); conditions: small-molecule microarray binding, fluorescence 635 nm; higher = more signal;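 further: E7 fragment applied at 1 µg/mL in TBST for 1 h at 4 C; score combines spot fluorescence with its signal to noise ratio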
# [2] = modulators of HCV replicon luciferase signal, primary screen, HCV replication inhibitor project, Huh7 cells, luciferase reporter (AID 1109); conditions: 48 h, higher = more signal;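 further: huh7 hepatoma cells harbouring a luciferase neomycin HCV replicon reporter; luciferase luminescence as measure of HCV replicon replication; test concentration not given here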
# [3] = target: Left-right determination factor 2 (Homo sapiens) (UniProt O00292); test: LEFTY2 binders on small-molecule microarrays, primary screen, biochemical, small-molecule microarray, 635 nm fluorescence scan (AID 1110); conditions: LEFTY2 binding, higher = more signal
# [4] = target: Calmodulin-1 (Homo sapiens) (UniProt P0DP23); test: CALM1 binders on microarrays, EGTA buffer, profiling panel, biochemical, small-molecule microarray, Cy5-labelled CALM1 (AID 1111); conditions: Cy5-CALM1 binding fluorescence, higher = more signal;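 further: labelled calmodulin applied in Tris saline Tween buffer holding calcium plus EGTA and DTT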
# [5] = target: Calmodulin-1 (Homo sapiens) (UniProt P0DP23); test: calcium-bound CALM1 binders on microarrays, profiling panel, artefact control for SMM control-protein annotation, biochemical, small-molecule microarray, Cy5-labelled CALM1, plus calcium (AID 1112); conditions: Cy5-CALM1 binding fluorescence, higher = more signal;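 further: score merges spot fluorescence with signal to noise from triplicate slides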
# [6] = small-molecule microarray binders of probe aWnt5a, primary screen, biochemical, biotinylated probe, 635/667 nm fluorescence (AID 1113); conditions: higher = more signal;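 further: score merges 667 nm fluorescence intensity with signal-to-noise per printed feature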
# [7] = small-molecule microarray binders of probe aShh, primary screen, biochemical, biotinylated probe, 635/667 nm fluorescence (AID 1114); conditions: higher = more signal;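 further: probe is biotin-labelled aShh protein from a stem cell growth factor screen; measures binding of labelled protein to compounds printed on the slide; score merges feature fluorescence at 667 nm with signal-to-noise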
# [8] = small-molecule microarray binders of probe aNog, primary screen, biochemical, biotinylated probe, 635/667 nm fluorescence (AID 1115); conditions: higher = more signal;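 further: probe is biotinylated aNog protein used at 0.15 µg/mL for 1 h at 4 C; z-score combines 667 nm fluorescence of each spot with its signal to noise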
# [9] = target: Torsin-1A-interacting protein 1 (Homo sapiens) (UniProt Q5JTV8); test: LAP1 binders from COS7 cell lysate, primary screen, small-molecule microarray, 635/667 nm fluorescence (AID 1116); conditions: COS7-hLAP1 lysate binding, 635 nm fluorescence, higher = more signal
# [10] = target: Alpha-bungarotoxin (Bungarus multicinctus) (UniProt P60615); test: alpha-bungarotoxin binders on microarray, profiling panel, artefact control for SMM control protein annotation, biochemical, small-molecule microarray, Alexa647 label, 635/667 nm fluorescence (AID 1117); conditions: alpha-BTX-A647 binding fluorescence, higher = more signal
# Chain of Alpha-bungarotoxin (Bungarus multicinctus) (P60615 whole entry, looked up): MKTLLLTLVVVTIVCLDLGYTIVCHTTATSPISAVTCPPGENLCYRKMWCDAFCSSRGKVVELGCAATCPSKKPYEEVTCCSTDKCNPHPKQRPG
# Chain of Left-right determination factor 2 (Homo sapiens) (O00292 whole entry, looked up): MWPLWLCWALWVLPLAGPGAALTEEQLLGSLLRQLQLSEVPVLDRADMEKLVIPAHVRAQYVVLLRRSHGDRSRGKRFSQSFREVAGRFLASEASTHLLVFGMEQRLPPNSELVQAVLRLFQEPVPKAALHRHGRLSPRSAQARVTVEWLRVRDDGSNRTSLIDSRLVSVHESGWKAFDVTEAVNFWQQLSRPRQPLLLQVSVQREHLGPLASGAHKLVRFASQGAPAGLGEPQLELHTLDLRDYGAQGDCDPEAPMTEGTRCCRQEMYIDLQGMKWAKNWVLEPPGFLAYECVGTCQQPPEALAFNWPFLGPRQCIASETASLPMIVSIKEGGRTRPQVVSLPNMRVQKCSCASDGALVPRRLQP
# Chain of Torsin-1A-interacting protein 1 (Homo sapiens) (Q5JTV8 whole entry, looked up): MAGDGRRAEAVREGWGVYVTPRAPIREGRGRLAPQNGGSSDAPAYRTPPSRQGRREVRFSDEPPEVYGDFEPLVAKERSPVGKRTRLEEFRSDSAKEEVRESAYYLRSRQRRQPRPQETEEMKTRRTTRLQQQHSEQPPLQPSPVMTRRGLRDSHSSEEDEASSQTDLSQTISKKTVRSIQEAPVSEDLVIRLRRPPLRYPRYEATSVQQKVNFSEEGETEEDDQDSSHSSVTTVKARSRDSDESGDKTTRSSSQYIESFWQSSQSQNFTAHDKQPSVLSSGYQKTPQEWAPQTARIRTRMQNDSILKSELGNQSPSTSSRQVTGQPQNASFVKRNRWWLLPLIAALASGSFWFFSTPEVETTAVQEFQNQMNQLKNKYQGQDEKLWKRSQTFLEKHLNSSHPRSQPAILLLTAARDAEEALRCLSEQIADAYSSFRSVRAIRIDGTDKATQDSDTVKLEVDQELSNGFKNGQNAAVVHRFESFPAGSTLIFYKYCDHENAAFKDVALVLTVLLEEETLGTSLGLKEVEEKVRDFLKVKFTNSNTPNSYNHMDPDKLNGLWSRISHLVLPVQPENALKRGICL
SMILES,composite z-score [1],z-score [2],composite z-score [3],composite z-score [4],composite z-score [5],composite z-score [6],composite z-score [7],composite z-score [8],composite z-score [9],composite z-score [10]
COCCCNC(=O)[C@@]1(C)c2ccccc2C(=O)N(Cc2cc(C(F)(F)F)cc(C(F)(F)F)c2)[C@H]1c1ccc(CO)cc1,1.32,0.261,-1.8,0.0356,0.378,-0.154,-0.0626,0.583,-0.235,1.41
CC(C)NC(=O)[C@@H]1c2ccccc2C(=O)N(Cc2ccccc2Cl)[C@H]1c1ccc(CO)cc1,1.17,-0.657,-0.998,-0.0984,0.29,-0.13,-0.0769,0.139,1.25,-0.436
Cc1ccc(F)cc1S(=O)(=O)N[C@@H]1CCN(Cc2ccc(-c3ccccc3)cc2)C1,0.504,-4.36,0.473,-0.452,-0.578,-0.129,-0.0011,-0.316,0.668,0.116
COCCOC(=O)N1C(=O)[C@@]2(c3cc(C#CCC(C(=O)OC)C(=O)OC)ccc31)[C@H](c1ccccc1OCCO)N1[C@H](c3ccccc3)[C@H](c3ccccc3)OC(=O)[C@H]1[C@@H]2C(=O)N1CCc2cc(OC)c(OC)cc2C1,1.2,-1.79,0.958,1.54,0.0013,-0.363,-0.148,-0.289,0.496,0.942
COC(=O)[C@@]1(Cc2ccc(OC)cc2)[C@H]2c3cc(C(=O)N4CCCC4)n(CCc4c[nH]c5cc(F)ccc45)c3C[C@H]2CN1C(=O)c1ccccc1,0.991,-1.89,0.259,2.73,1.07,0.168,0.265,2.06,2.94,1.42
COc1ccc([Si](C)(C)[C@@H]2[C@@H](CCn3cc([C@H](O)c4ccccc4)nn3)O[C@]3(C(=O)N(Cc4ccc(N5C(=O)c6cccc7cccc5c67)cc4)c4ccccc43)[C@H]2C)cc1,0.314,-2.88,-0.556,0.273,0.702,-0.154,-0.0904,-0.131,-0.0215,0.152
Cc1ccc(S[C@]2(C(=O)NC3CC3)CC(=O)N(Cc3ccccc3)[C@@H]2c2ccc(CO)cc2)cc1,-0.269,-0.921,-1.19,-0.274,0.176,-0.197,-0.237,0.314,1.39,0.848
COC(=O)c1ccc(C(O)C2C=CC3C(=O)N(C)C(=O)C3N2NC(=O)OC(C)(C)C)o1 (stereo not given),0.703,-0.104,0.432,0.81,-0.493,0.112,-0.0904,0.672,2.02,0.977
Cc1ccc(S[C@]2(C(=O)NC3CC3)CC(=O)N(C3CCCCC3)[C@@H]2c2ccc(CO)cc2I)cc1,1.43,-2.79,0.0327,0.224,0.406,-0.154,-0.304,0.45,-0.0758,0.874
COCCOC(=O)N1C(=O)[C@@]2(c3ccccc31)[C@H](C(=O)Nc1nc3ccccc3s1)[C@H]1C(=O)O[C@H](c3ccccc3)[C@H](c3ccccc3)N1[C@@H]2c1ccc(OCCO)cc1,1.37,-2.05,0.382,1.31,0.773,0.135,-0.0626,0.544,0.96,1.6
CC(C)c1ccc(NN2C(C(O)c3cccc(O)c3)C=CC3C(=O)N(c4ccccc4)C(=O)C32)cc1 (stereo not given),1.43,0.141,-0.136,1.93,0.904,-0.0583,0.0588,1.78,1.5,1.31
Cc1ccc(S[C@]2(C(=O)NCCN3CCOCC3)CC(=O)N(Cc3cc(C(F)(F)F)cc(C(F)(F)F)c3)[C@@H]2c2ccc(CO)cc2I)cc1,0.105,-1.59,-1.45,-0.452,0.492,-0.176,-0.331,-0.389,-0.604,-0.306
CCCNC(=O)[C@@]1(c2ccc([N+](=O)[O-])cc2)CC(=O)N(CC23CC4CC(CC(C4)C2)C3)[C@@H]1c1ccc(CO)cc1,0.914,-2.86,0.421,-0.865,-0.827,0.0004,-0.569,0.0278,-0.303,1.01
CC(C)C[C@@H]1NC(=O)[C@@H]2C[C@H](C(=O)NCCCCCC[N+](C)(C)C)[C@H](c3ccc(O)cc3)N2C1=O,1.15,0.0338,0.424,0.669,-1.15,-0.208,0.246,-0.158,0.912,2
NC(=O)NCC#Cc1ccc2c(c1)[C@]1(C(=O)N2)[C@H](C(=O)N2CCCCCCC2)[C@H]2C(=O)O[C@H](c3ccccc3)[C@H](c3ccccc3)N2[C@@H]1c1ccc(OCCO)cc1,1.18,-1.03,1.04,1.99,0.897,0.83,2.19,2.19,1.45,2.02
CN(C)CCCCCCNC(=O)[C@H]1C[C@H]2C(=O)N[C@@H](CCCCN)C(=O)N2[C@H]1c1ccc(O)cc1,1.48,-0.181,1.56,2.01,1.14,0.914,2.1,3.38,4.52,2.42
COc1ccccc1CN1C(=O)c2ccccc2[C@@H](C(=O)NCCN2CCOCC2)[C@@H]1c1ccc(CO)cc1,0.623,-1.64,-0.725,-0.652,0.0041,-0.185,0.123,-0.232,1.01,-0.737
C=CC[C@@]1(C(=O)NCC(O)CO)N=C(c2ccc(OCCCO)cc2)O[C@@H]1c1ccccc1N=[N+]=[N-] (stereo not given in full),1.49,-0.747,-0.709,1.61,0.643,-0.0846,0.0062,1.39,2.06,1.12
CC(C)C(O)C1C=CC2C(=O)N(c3ccccc3)C(=O)C2N1Nc1ccc(C#N)cc1 (stereo not given),0.931,0.993,1.11,0.875,0.717,-0.0522,-0.452,0.843,0.892,1.36
Cc1cc(C)cc(N2C(=O)CS(=O)(=O)C2c2cccc([N+](=O)[O-])c2)c1 (stereo not given),-0.489,-0.0865,0.39,1.47,0.395,-0.15,0.108,0.549,1.23,1.25
COCCOC(=O)N1C(=O)[C@@]2(c3ccccc31)[C@H](C(=O)NC[C@H](O)c1ccccc1)[C@H]1C(=O)O[C@H](c3ccccc3)[C@H](c3ccccc3)N1[C@@H]2c1ccc(OCCO)cc1,1.11,-1.33,0.965,0.932,-0.373,-0.0263,0.0723,-0.466,1.13,0.247
C=CC(=C)C1=CCO[C@@H]1[C@H]1CCCN1S(=O)(=O)c1ccccc1[N+](=O)[O-],-0.0291,-1.4,0.867,0.397,-0.112,-0.101,-0.0626,-0.175,0.169,0.537
C=CCNC(=O)[C@@H]1[C@H]2C(=O)O[C@H](c3ccccc3)[C@H](c3ccccc3)N2[C@H](c2ccc(OCCO)cc2)[C@@]12C(=O)Nc1ccccc12,1.39,-1.72,0.302,0.705,-0.495,-0.0179,0.0469,-0.543,1.55,1.05
CC1CC/C=C\[C@H]2OC34C=CCN(Cc5ccccc5)C(=O)[C@H]3N(CCCCCO)C(=O)[C@@H]4C2C(=O)O1 (stereo not given in full),-0.853,0.28,-0.918,-0.457,0.163,-0.0981,-0.345,-0.0704,1.04,1.39
O=c1cccc(C=Cc2ccccc2)o1,-0.64,-0.854,-1.31,-0.471,-0.274,-0.145,0.147,-0.411,-0.363,-0.374
COC(=O)[C@@]1(Cc2ccc(OC)cc2)[C@H]2c3cc(C(=O)N4CCCC4)n(Cc4ccccn4)c3C[C@H]2CN1C(=O)c1ccccc1,1.48,-1.52,-0.662,1.42,0.816,0.202,-0.0069,2.04,1.07,0.65
COc1ccc([Si](C)(C)[C@@H]2[C@@H](CCn3cc([C@H](O)c4ccccc4)nn3)O[C@]3(C(=O)N(Cc4cccc(N5CCOC5=O)c4)c4ccccc43)[C@H]2C)cc1,-0.362,-2.64,-1.47,-0.13,0.78,-0.202,-0.117,-0.256,-0.0689,-0.85
CN(C)CCCNC(=O)[C@@]1(Cc2ccccc2I)c2ccccc2C(=O)N(Cc2ccccc2C(F)(F)F)[C@H]1c1ccc(CO)cc1,0.973,-3.4,-1.2,-0.327,-0.149,-0.176,-0.138,0.612,0.283,0.376

# — PubChem BioAssay
